Inconclusive results are not listed. Entries that show only a call come without a potency. Values without a mark were called inactive. Active and inactive are the calls of the source. The call rests on the fitted dose curve; in most records, active means well fitted inhibition curve with a large enough effect; inconclusive means small, poorly fitted or top-dose-only effect; inactive means no such curve, though single readings can be large or run the other way.
Potency means the concentration at half of the fitted maximal effect.

The assay can be described thus: Primary fluorescence-based thiol-reactive (MSTI) qHTS assay for identification of artifact compounds. (AID 1845221). Further: nearly all actives have a fitted effect of over 65% in size.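 On activity change, negative = thiol reactive: thiol-reactive compounds lower the probe fluorescence signal.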 Conditions: MSTI thiol-reactivity probe, 1 h; series mostly up to 53.8 µM. The method, boiled down:
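First, 4 uM MSTI in 2% DMSO/PBS pH 7.4 was dispensed; next, compounds were added; then plates sat 1 h at room temperature without light. Finally, emission at 598 nm was recorded.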
In the case of `C[N+]1(C)[C@@H]2CC[C@H]1CC(OC(=O)C(O)c1ccccc1)C2` (stereo partly drawn), the Potency entry was “inactive”.

Turning to `O=C(c1ccc(F)c(F)c1Nc1ccc(I)cc1F)N1CC(O)([C@@H]2CCCCN2)C1`, the Potency result is “inactive”.

Regarding `CCNC(=O)[C@@H]1CCCN1C(=O)[C@H](CCCN=C(N)N)NC(=O)[C@H](CC(C)C)NC(=O)[C@@H](CC(C)C)NC(=O)[C@H](Cc1ccc(O)cc1)NC(=O)[C@H](CO)NC(=O)[C@H](Cc1c[nH]c2ccccc12)NC(=O)[C@H](Cc1cnc[nH]1)NC(=O)[C@@H]1CCC(=O)N1`, the Potency result is “inactive”.

Regarding `CC(CCC1(O)OC2CC3C4CC=C5CC(O[C@@H]6O[C@H](CO)[C@@H](O[C@@H]7O[C@H](CO)[C@@H](O)[C@H](O)[C@H]7O)[C@H](O)[C@H]6O[C@@H]6O[C@@H](C)[C@H](O)[C@@H](O)[C@H]6O)CCC5(C)C4CCC3(C)C2C1C)CO[C@@H]1O[C@H](CO)[C@@H](O)[C@H](O)[C@H]1O` (stereo partly drawn), the activity change, negative = thiol reactive is 204% [at 11.5 µM].

Regarding `CN([C@H]1c2cc(OCCCC(F)(F)F)ccc2OC(C)(C)[C@@H]1O)S(C)(=O)=O`, the Potency result was “inactive”.

Turning to `Cn1c(NC[C@@H](N)Cc2ccccc2)nc(-c2ccncc2)c(-c2ccc3ccccc3c2)c1=O`, the Potency result was “inactive”.

Regarding `CCCCC(=O)N(Cc1ccc(-c2ccccc2-c2nn[nH]n2)cc1)C(C(=O)O)C(C)C` (stereo not drawn), the Potency entry was “inactive”.

For the compound `Nc1nc(NCC2CCC(CNS(=O)(=O)c3cccc4ccccc34)CC2)nc2ccccc12` (stereo not drawn), the Potency entry was “inactive”.

As to `CCCCc1nc(Cl)c(CO)n1Cc1ccc(-c2ccccc2-c2nnn[nH]2)cc1`, the Potency result is “inactive”.

Take `CCC(=O)c1cc(-c2ccc(Cl)cc2)n(-c2ccc(S(N)(=O)=O)cc2)c1C`: the Potency result is “inactive”.

Regarding `Cc1cc(N=Nc2ccc(S(=O)(=O)Nc3ccccn3)cc2)c(N)cc1O`, the Potency was 597 nM (active).

Take `Cc1nnsc1C(=O)Nc1ccc(-n2nc(C(F)(F)F)cc2C(F)(F)F)cc1`: the Potency result is “inactive”.

As to `Cc1cc(C)c(NC(=O)N(Cc2ccc3c(c2)Cc2ccccc2-3)C2CCCCCC2)c(C)c1`, the Potency entry is “inactive”.

Take `Fc1ccccc1CNCc1ccc(-c2ccnc3[nH]ccc23)cc1`: the Potency entry is “inactive”.

In the case of `CN(Cc1ccc(C(=O)O)cc1)c1ccc(OCc2c(-c3c(Cl)cccc3Cl)noc2C2CC2)nc1C(F)(F)F`, the Potency result was “inactive”.

For the compound `Cc1nc(C)c2c(n1)N(Cc1ccc(-c3ccccc3-c3nn[nH]n3)cc1)C(=O)CC2`, the Potency result is “inactive”.

As for `N#C[C@@H]1C[C@@H]2C[C@@H]2N1C(=O)[C@@H](N)C12CC3CC(CC(O)(C3)C1)C2`, the Potency result is “inactive”.

Consider `CCCCOc1ccc(-c2cncc(C(=O)NCc3cccnc3N3CCOCC3)c2)cc1Cl`, for which the Potency entry was “inactive”.

In the case of `C=CC(=O)N1CCN(C(=O)c2cc(-c3cc(Cl)ccc3Cl)c(Cl)cc2OC)CC1`, the Potency entry is “inactive”.

For `CC[C@H]1OC(=O)[C@H](C)[C@@H](O[C@H]2C[C@@](C)(OC)[C@@H](O)[C@H](C)O2)[C@H](C)[C@@H](O[C@@H]2O[C@H](C)C[C@H](N(C)C)[C@H]2O)[C@](C)(O)C[C@@H](C)/C(=N/OCOCCOC)[C@H](C)[C@@H](O)[C@]1(C)O`, the Potency entry was “inactive”.

Regarding `C[C@@H](O[C@H]1OCCN(Cc2n[nH]nc2CN(C)C)[C@H]1c1ccc(F)cc1)c1cc(C(F)(F)F)cc(C(F)(F)F)c1`, the Potency entry was “inactive”.

As to `Cc1cc(CN)cc(C)c1NC(=O)c1ccc(-c2cc(Cl)ccc2Cl)o1`, the Potency entry is “inactive”.

`CCCCc1nc(C)c(CC(=S)N(C)C)c(=O)n1Cc1ccc(-c2ccccc2-c2nn[nH]n2)cc1`: the Potency entry is “inactive”.

Consider `CC(=O)N1CCN([C@H]2CCN(C(=O)N(C)[C@H](C)c3cc(C(F)(F)F)cc(C(F)(F)F)c3)[C@@H](c3ccc(F)cc3C)C2)CC1`, for which the Potency result was “inactive”.

For `CC1(C)SC2C(NC(=O)[C@H](C(=O)O)c3ccsc3)C(=O)N2C1C(=O)O` (stereo partly drawn), the Potency entry is “inactive”.

As for `Cc1cc(C)c(-c2csc(NC(=O)c3ccccc3)n2)c(C)c1`, the Potency entry was “inactive”.

`COc1c(N2CC3CCCNC3C2)c(F)cc2c(=O)c(C(=O)O)cn(C3CC3)c12` (stereo not drawn): the Potency result was “inactive”.

Take `CN(CC(=O)N(Cc1ccc(C2CCCCC2)cc1)c1ccc(C(=O)O)cc1)S(=O)(=O)c1c(F)c(F)c(F)c(F)c1F`: the Potency result was “inactive”.

For `CO[C@@H]1[C@@H](O[C@H]2O[C@@H](C)[C@H](O[C@@H]3C[C@](C)(O)[C@H](O)[C@@H](C)O3)[C@@H](N(C)C)[C@@H]2O)[C@@H](CC=O)C[C@@H](C)[C@@H](O[C@H]2CC[C@H](N(C)C)[C@H](C)O2)/C=C/C=C/C[C@@H](C)OC(=O)C[C@H]1O`, the Potency result is “inactive”.

`CC1OC2O[C@H]3[C@@H](OCC(O)[C@H]3O)OC(=O)C34CCC(C)(C)CC3C3=CCC5C6(C)CC(O)C(OC7OC(CO)C(O)C(O)C7O[C@@H]7OC[C@H](OC(=O)CC(C)(O)CC(=O)OC1C(OC1OCC(O)C(O)C1O)C2O)[C@@H](O)[C@H]7O)C(C)(CO)C6CCC5(C)C3(C)CC4` (stereo partly drawn): the Potency result was “inactive”.

`COCCNCc1ccc(-c2cc3nccc(Oc4ccc(NC(=S)NC(=O)Cc5ccc(F)cc5)cc4F)c3s2)nc1`: the Potency entry is “inactive”.

As to `Cc1cc(CS(=O)(=O)c2ccccc2)cc(OCc2ccc(CN3CCC[C@@H]3CO)cc2)c1`, the Potency entry was “inactive”.

For `Cc1ccn(-c2cc(Cl)ccc2[C@@H](Oc2cc(-c3ccc(C[C@H](N)C(=O)O)cc3)nc(N)n2)C(F)(F)F)n1`, the Potency entry is “inactive”.

The values are drawn from PubChem BioAssay (NCATS).
